These results are taken from PubChem BioAssay (NCATS).

The structures appear in SMILES notation. Inconclusive results are not listed. Activity calls are given as the source filed them. Unless noted, calls follow the shape of the full dose curve.

A short description of test [1]: qHTS for Inhibitors of the Functional Ribonucleoprotein Complex (vRNP) of Lassa (LASV) Arenavirus: Viability assay - alamar blue signal for LASV Primary Screen (AID 1347083; calls by dose curve; tested in HEK293 reporter line; also: nearly all actives have a fitted effect of over 80% in size; also: potency is read from the fitted curve at half-maximal effect). A general note: Quantitative high-throughput screening tests each substance at several concentrations.
In test [2] the target is Nucleoprotein (Lymphocytic choriomeningitis virus (strain Armstrong)) (UniProt P09992). As to the kind of experiment: qHTS for Inhibitors of the Functional Ribonucleoprotein Complex (vRNP) of Lymphocytic Choriomeningitis Arenaviruses (LCMV): LCMV Primary Screen - GLuc reporter signal (AID 1347086). Also: nearly all actives have a fitted effect of over 70% in size. Also: potency is read from the fitted curve at half-maximal effect. As to activity change, negative = inhibition: % is scaled to controls: 0 for no effect and ±100 for the full control effect.
Test [3] can be described thus: Cytotoxicity counterscreen for inhibitors of SARS-CoV-2 cell entry (AID 1645845). Also: nearly all actives have a fitted effect of over 50% in size. Also: potency is read from the fitted curve at half-maximal effect. In outline: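 HEK293-ACE2 cells (Expi293F stably expressing human ACE2) seeded overnight, then compound for 1 h plus 48 h at 37C. Viability as ATP content by luminescence; normalized to wells with cells and media-only wells.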
A general note: The purpose of a counterscreen is to sort out artefacts and off-target activity.

Test [4] can be described thus: Confirmatory qHTS to identify inhibitors of SARS-CoV-2 cell entry (AID 1645844). Also: potency is read from the fitted curve at half-maximal effect; nearly all actives have a fitted effect of over 45% in size. A digest of the protocol: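 HEK293-ACE2 cells were pretreated 1 h with compound, then infected with MLV-based pseudoparticles bearing C-terminally truncated Wuhan-Hu-1 spike for 48 h at 37C; luciferase luminescence normalized to spike PP and bald PP wells.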
A short description of test [5]: VSVG counterscreen qHTS to identify inhibitors of SARS-CoV-2 cell entry (AID 1645847). Also: potency is read from the fitted curve at half-maximal effect; nearly all actives have a fitted effect of over 65% in size. In outline: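 HEK293-ACE2 cells (Expi293F, human ACE2) pretreated 1 h with compound, then infected with MLV-based VSV-G pseudotyped particles for 48 h at 37 C; luciferase luminescence normalized to VSV-G PP and bald PP wells.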
Test [6] in a line: Primary qHTS to identify inhibitors of SARS-CoV-2 cell entry (AID 1645846). Also: nearly all actives have a fitted effect of over 45% in size. Also: potency is read from the fitted curve at half-maximal effect. To be noted: activity change, negative = inhibition: at 57.1 µM (top of the series) unless noted. In outline: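 HEK293 cells stably expressing human ACE2, pre-treated 1 h with compound, then infected with MLV particles pseudotyped with Wuhan-Hu-1 spike (C-terminal 19-aa truncation). Luciferase luminescence after 48 h at 37 °C, normalised to spike PP and bald PP.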

Test [7] is described as follows: qHTS profiling of the MIPE4 collection as inhibitors of Plasmodium falciparum (3D7) proliferation (AID 743344; call rule not given here;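 also: scaled between DMSO vehicle wells and 0.29 µM artemisinin as full inhibition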). To be noted: P. falciparum 3D7 in erythrocytes, SYBR Green DNA fluorescence, 72 h; at 28.5 µM (top of the series) unless noted. In outline: (§1)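 Erythrocytes infected with P. falciparum (0.3% parasitemia, 2.5% hematocrit) incubated with compounds 72 h at 37 C, 5% CO2. Lysis with saponin/Triton buffer containing SYBR Green I, overnight at room temperature in the dark; DNA fluorescence (485/535 nm) normalised to 0.29 uM artemisinin and DMSO.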

A short description of test [8]: qHTS profiling of the MIPE4 collection as inhibitors of Plasmodium falciparum (DD2) proliferation (AID 743345; call rule not given here). To be noted: P. falciparum Dd2 in erythrocytes, SYBR Green DNA, 72 h; at 28.5 µM (top of the series) unless noted. A digest of the protocol: as §1
Test [9] is described as follows: qHTS for Inhibitors of the Functional Ribonucleoprotein Complex (vRNP) of Lymphocytic Choriomeningitis Arenaviruses (LCMV): Viability assay - alamar blue signal for LCMV Primary Screen (AID 1347085; calls by dose curve; tested in HEK293 reporter line; also: nearly all actives have a fitted effect of over 80% in size; also: potency is read from the fitted curve at half-maximal effect).
Test [10] is described as follows: Inducers of the Endoplasmic Reticulum Stress Response (ERSR) in human glioma: Validation (AID 504836; active = well fitted curve in the direction sought with a large enough effect; also: 0% is about no effect). A digest of the protocol: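 Stably transfected U87-MG glioma cells carrying a GRP78-based luciferase sensor; 16 h compound incubation. Luminescence end-point read 10 min after Bright-Glo addition at room temperature.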

Sequence of Nucleoprotein (Lymphocytic choriomeningitis virus (strain Armstrong)) (P09992 whole entry, looked up): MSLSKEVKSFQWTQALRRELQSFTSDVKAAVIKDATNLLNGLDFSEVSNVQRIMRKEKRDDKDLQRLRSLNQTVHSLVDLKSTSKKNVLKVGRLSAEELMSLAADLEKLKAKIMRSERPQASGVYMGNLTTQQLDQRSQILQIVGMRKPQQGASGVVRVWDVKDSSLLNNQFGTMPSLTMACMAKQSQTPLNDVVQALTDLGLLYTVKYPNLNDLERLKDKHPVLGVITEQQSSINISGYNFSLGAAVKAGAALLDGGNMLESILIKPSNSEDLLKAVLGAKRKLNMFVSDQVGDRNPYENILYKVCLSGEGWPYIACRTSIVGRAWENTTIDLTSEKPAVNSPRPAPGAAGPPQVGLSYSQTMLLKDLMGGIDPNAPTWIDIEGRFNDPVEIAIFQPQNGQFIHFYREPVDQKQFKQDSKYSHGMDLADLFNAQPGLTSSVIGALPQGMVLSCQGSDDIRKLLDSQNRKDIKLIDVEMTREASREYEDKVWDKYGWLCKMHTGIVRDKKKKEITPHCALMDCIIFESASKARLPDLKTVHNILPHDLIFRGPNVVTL

On to `c1ccc2c(Cc3c[nH]c4ccccc34)c[nH]c2c1`, for which the results for the Potency in test [1] and in test [2] were 4.32 µM (active) and 13.7 µM (active), respectively. For the same molecule, the Potency result in test [3] is “inactive”.

In the case of `Cc1cc(C(=O)N2CCN(c3cccc(Cl)c3)CC2)n(-c2ccccc2)n1`, the Potency is 0.611 µM (active) in test [1], 6.85 µM (active) in [2], 6.81 µM (active) in [4] and 3.41 µM (active) in test [5]. Also, the Potency result in test [3] is “inactive”.

With `CS(=O)(=O)N1CCc2c(-c3cnc(N)nc3)nc(N3CCOCC3)nc21`, the results for the Potency in test [1] and in [3] were 0.273 µM (active) and 3.55 µM (active), respectively. Moreover, in [2], the Potency entry was “inactive”.

As for `Cc1cnc(Nc2ccc(CN3CCOCC3)cc2)nc1Nc1cccc(S(=O)(=O)NC(C)(C)C)c1`, the results for the Potency in test [1] and in [3] were 4.32 µM (active) and 12.6 µM (active), respectively.

`C[C@@H](NC(=O)c1ncnc(N)c1Cl)c1ncc(C(=O)Nc2cc(C(F)(F)F)c(Cl)cn2)s1`: the Potency in test [1] is 24.3 µM (active). For the same molecule, the Potency entry in test [3] is “inactive”. In addition, in [6], the activity change, negative = inhibition is -12.7%.

`CN(C)CCOc1ccc(C(=C(CCCl)c2ccccc2)c2ccccc2)cc1` gave a parasite growth, % of DMSO control in test [7] of 67.8%. The parasite growth remaining, % of DMSO control (lower = more inhibition) in [8] is 55.4%. The Potency in test [1] was 12.2 µM (active).

As for `CN(C)N=Nc1nc[nH]c1C(N)=O`, the Potency in [1] is 17.2 µM (active). Besides, the Potency result in [3] is “inactive”.

Take `COCCOc1ccc2c(c1)ncn2-c1ccc2cccc(N3CCC(N)CC3)c2n1`: the Potency in test [1] is 24.3 µM (active); in test [6] it was 12.6 µM (active). Also, the Potency result in test [2] was “inactive”.

Consider `NC(=O)N1CCC(CC(=O)N2CCC([C@H]3c4ncc(Br)cc4CCc4cc(Cl)cc(Br)c43)CC2)CC1`, for which, in test [1], the Potency result was “inactive”. Also, the Potency in test [2] was 12.2 µM (active). In test [6], the activity change, negative = inhibition was -87.3%.

With `Cc1c(Cn2c(C)nc3c(C(=O)O)cc(N4CCOCC4)cc32)cccc1C(F)(F)F`, in test [1], the Potency is 1.09 µM (active). Further, in test [3], the Potency result was “inactive”. Besides, the activity change, negative = inhibition in [6] is -3.96%.

With `Cc1ccc(NC(=O)c2cccc(N(C)C)c2)cc1NC(=O)c1ccc(O)cc1`, the Potency in [1] is 12.2 µM (active). Besides, the Potency result in test [3] and in [6] was “inactive” in each case.

Turning to `COC1CCC(OC2CC(C3(C)CCC4(CC(O)C(C)C(C(C)/C=C(\C)C(=O)C(C)CC(C)C(=O)O)O4)O3)OC3(OC(C4OC(O)(CO)C(C)CC4C)CC3C)C2C)OC1C` (configuration not stated), the Potency result in [9] is “inactive”.

In the case of `C[C@@]12C=Cc3occc3[C@H]1CC[C@@]13C[C@@H](CC[C@H]12)[C@@](O)(CO)C3`, the Potency result in test [9] and in test [2] was “inactive” each time.

Take `CC=CC[C@@H](C)C(=O)[C@H]1C(=O)N[C@@H](C(C)C)C(=O)N(C)CC(=O)N(C)[C@@H](CC(C)C)C(=O)N[C@@H](C(C)C)C(=O)N(C)[C@@H](CC(C)C)C(=O)N[C@@H](C)C(=O)N[C@H](C)C(=O)N(C)[C@@H](CC(C)C)C(=O)N(C)[C@@H](CC(C)C)C(=O)N(C)[C@@H](C(C)C)C(=O)N1C`: the Potency entry in [9] is “inactive”.

As to `NC(=O)c1nnn(Cc2cc(Cl)c(C(=O)c3ccc(Cl)cc3)c(Cl)c2)c1N`, the Potency result in [9] and in test [2] was “inactive” throughout.

With `NS(=O)(=O)c1ccc(NC2=CC(=O)c3ccccc3C2=O)cc1`, the Potency is 38.5 µM (active) in [9] and 12.2 µM (active) in test [2]. Besides, the Potency result in [3] and in test [6] was “inactive” in each case.

Take `CC(=O)/C=C1\C(=O)N(C)c2ccccc21`: in [10], the outcome was inactive. In addition, in test [9], the Potency entry was “inactive”.

On to `COc1c(O)c(=O)n2c3ccccc3c3ccnc1c32`, for which, in test [2], the Potency result is “inactive”.

For `CN(C)c1ccc2cc(C(=O)N[C@@H](CCCN=C(N)CCl)C(=O)NCc3ccccc3)ccc2c1`, the Potency in test [9] is 34.3 µM (active). Moreover, the Potency result in [3] is “inactive”. The activity change, negative = inhibition in test [6] is -26.4%.

Take `C[C@@]1(c2cc(-c3cncnc3)c(F)cc2F)CCSC(N)=N1`: in [9], the Potency is 13.7 µM (active). For the same molecule, the Potency result in [3] was “inactive”. Besides, the activity change, negative = inhibition in test [6] was -2.33%.
